61 compounds from the supplement of paper PMC10498489 can be followed below.

Out of some 2,300 compounds screened, about 330 (14%) showed activity.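 How the source made its calls: active = median modified Z-score above 1.96; inactive = 1.96 or below.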 The list is a sample of the results.

The subject of the assay is HepG2 Srxn1-GFP reporter cells (+30 nM CDDO-Me). The assay can be described thus: Srxn1-GFP intensity median modified Z-score relative to plate median; higher = stronger NRF2 / oxidative stress reporter activation, active = hit call of the paper. As to conditions: 10 µM; exposure time: 24h. The essentials: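 Values give the median, over replicates, of the modified Z-score of GFP intensity on each plate. HepG2 Srxn1-GFP BAC reporter cells were co-treated for 24 h with an NRF2 activator at 30 nM and compound at 10 μM (≤0.1% DMSO) in three replicate plates, then analysed per cell for cytoplasmic GFP on confocal images with at least 100 cells. Scaling used 1.4826 × median absolute deviation.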
Take `CN[C@H]1C[C@@H](N)[C@H](O)[C@@H](O[C@@H]2O[C@H](CO)[C@@H]3OC4(O[C@@H]3[C@@H]2O)O[C@H](C(N)CO)[C@H](O)[C@H](O)[C@H]4O)[C@@H]1O` (stereo partly specified) [euspeclibcmpd1459]: the “Srxn1-GFP intensity median modified Z-score” value is -0.136 (inactive).

With `CCOC(=O)OC(C)OC(=O)C1N2C(=O)C(NC(=O)C(N)c3ccccc3)C2SC1(C)C` (stereo unspecified) [euspeclibcmpd983], the “Srxn1-GFP intensity median modified Z-score” value is 0.627 (inactive).

As to `CC(=O)S[C@@H]1C=C2CC(=O)CC[C@]2(C)[C@H]2CC[C@@]3(C)[C@@H](CC[C@@]34CCC(=O)O4)C12` (stereo partly specified) [euspeclibcmpd269], the “Srxn1-GFP intensity median modified Z-score” value is -0.784 (inactive). For `COc1ccc(-c2cc(=O)c3c(OC)c(OC)c(OC)c(OC)c3o2)cc1OC` [euspeclibcmpd1435] the value was 1.9 (inactive); for `CCOC(=O)C1=CC(OC(CC)CC)[C@H](NC(C)=O)[C@@H](N)C1` (stereo partly specified) [euspeclibcmpd2394], -0.535 (inactive); for `COc1cc(OC)c2c(=O)c(OC)c(-c3ccccc3)oc2c1` [euspeclibcmpd1625], 1.58 (inactive).

In the case of `O=C(NCCN1CCOCC1)NC(=O)c1ccc(Cl)cc1`, the “Srxn1-GFP intensity median modified Z-score” value was 1.77 (inactive). The same measure for `CC1(C)C2CC[C@]3(C)C(C(=O)C=C4C5C[C@@](C)(C(=O)O)CC[C@]5(C)CC[C@]43C)[C@@]2(C)CC[C@@H]1OC(=O)CCC(=O)O` (stereo partly specified) [euspeclibcmpd2080]: -0.0685 (inactive); for `C[C@]12CCC3c4ccc(OS(=O)(=O)O)cc4CCC3C1CC[C@H]2O` (stereo partly specified) [euspeclibcmpd2359]: 0.435 (inactive); for `C=Cc1c(C=c2[nH]c(=Cc3[nH]c(C=c4[nH]c(O)c(C=C)c4=C)c(C)c3CCC(=O)O)c(CCC(=O)O)c2C)[nH]c(O)c1C` [euspeclibcmpd1536]: 0.744 (inactive). The same measure for `CC(=O)O[C@H]1CCC2(C)C3=C(CCC2C1(C)C)[C@]1(C)CCC(C(C)CCC=C(C)C)[C@@]1(C)CC3` (stereo partly specified) [euspeclibcmpd2332]: -0.0515 (inactive); for `NC(C=O)C(O)NNCc1ccc(O)c(O)c1O` (stereo unspecified) [euspeclibcmpd32]: -0.0581 (inactive).

Regarding `CC1OC(O[C@H]2/C=C/C=C/C=C/C=C/C=C/C=C/C=C/[C@H](C)[C@@H](O)[C@@H](C)[C@H](C)OC(=O)CC(O)CC(O)CCC(O)C(O)CC(O)C[C@]3(O)C[C@H](O)C(C(=O)O)C(C2)O3)C(O)[C@H](N)C1O` (stereo partly specified) [euspeclibcmpd24], the “Srxn1-GFP intensity median modified Z-score” value is 1.97 (active). The same measure for `OC[C@@H](O)[C@@H](O[C@@H]1O[C@H](CO)[C@H](O)[C@H](O)[C@H]1O)[C@H](O)[C@@H](O)CO` [euspeclibcmpd2389]: -0.142 (inactive); for `O=C(Nc1cccc(Oc2cnccn2)c1)c1cc2cc(F)ccc2[nH]1`: 1.62 (inactive); for `O=C(O)CCCN1C(=O)c2cccc3cccc(c23)C1=O` [euspeclibcmpd1803]: -0.0255 (inactive). For `CCCCC(=O)O[C@]1(C(=O)CO)CCC2C3CC=C4CC(=O)CC[C@]4(C)C3[C@@H](O)C[C@@]21C` (stereo partly specified) [euspeclibcmpd786] the value was -0.698 (inactive); for `COc1c(C/C=C(\C)CCC(=O)OCCN2CCOCC2)c(O)c2c(O)occ2c1C` [euspeclibcmpd688], 5.22 (active); for `CC(=O)Nc1cc2ccccc2oc1=O` [euspeclibcmpd1797], 0.241 (inactive). For `CCCCOC(=O)c1ccc(O)cc1` [euspeclibcmpd905] the value was 0.67 (inactive); for `O=C1CC2(CCCC2)CC(=O)N1CCCCN1CCN(c2ncccn2)CC1` [euspeclibcmpd948], 0.569 (inactive); for `CC(C)CCOc1ccc2[nH]c(-c3cc(NCCc4cn5c(n4)SCC5)ccn3)cc2c1`, 0.892 (inactive).

Turning to `CCN(CC)CCNC(=O)c1cc(Cl)c(N)cc1OC` [euspeclibcmpd197], the “Srxn1-GFP intensity median modified Z-score” value is 86.5 (active). The same measure for `CCCCc1nc(Cl)c(CO)n1Cc1ccc(-c2ccccc2-c2nn[nH]n2)cc1` [euspeclibcmpd678]: -0.235 (inactive); for `COc1ccc2c(c1)OCc1c-2oc2cc(OC)ccc12` [euspeclibcmpd1708]: 13.6 (active); for `Cc1onc(-c2ccccc2)c1C(=O)NC1C(=O)N2C1SC(C)(C)C2C(=O)O` (stereo unspecified) [euspeclibcmpd2397]: -0.382 (inactive).

As to `O=C(O)C1=CC(=C(c2ccc(O)c(C(=O)O)c2)c2ccc(O)c(C(=O)O)c2)C=CC1=O` [euspeclibcmpd1741], the “Srxn1-GFP intensity median modified Z-score” value was -0.835 (inactive). For `COC(=O)C1OC(=O)C2OC23[C@@]1(C)CCC1[C@]2(C)C(C[C@@H](O)[C@]13C)C(C)(C)[C@H](OC(C)=O)C[C@@H]2OC(C)=O` (stereo partly specified) [euspeclibcmpd2102] the value was -0.135 (inactive); for `Cc1c(C)c2c(c(C)c1O)CCC(C)(C(=O)O)O2` (stereo unspecified) [euspeclibcmpd1989], -0.727 (inactive); for `CNS(=O)(=O)Cc1ccc2[nH]cc(CCN(C)C)c2c1` [euspeclibcmpd759], -0.145 (inactive). With `CCC1CS/C(=N\c2ccc(Cl)c(Cl)c2)N1C(=O)CC1CC2CCC1C2` (stereo unspecified), the “Srxn1-GFP intensity median modified Z-score” value was 1.31 (inactive). For `CC(=O)O[C@@H]1C[C@@]23C[C@@]24CC[C@H](O[C@@H]2OC[C@@H](O)[C@H](O)[C@H]2O)C(C)(C)C4CCC3[C@]2(C)C[C@@H]3OC4(C[C@@H](C)[C@@H]3[C@@]12C)O[C@H](O)[C@]1(C)O[C@H]41` (stereo partly specified) [euspeclibcmpd2415] the value was 0.583 (inactive).

Regarding `COc1ccc(/C=C/C(=O)c2ccc(O)cc2O)cc1` [euspeclibcmpd1445], the “Srxn1-GFP intensity median modified Z-score” value was 1.77 (inactive). Consider `CN(C)CC/C=C1\c2ccccc2Sc2ccc(Cl)cc21` [euspeclibcmpd538], for which the “Srxn1-GFP intensity median modified Z-score” value was -1.04 (inactive). The same measure for `COc1ccc2c(c1)OCC(Cc1ccc(OC)c(O)c1)C2=O` (stereo unspecified) [euspeclibcmpd1628]: 21.4 (active); for `CCC(=O)OCC(=O)C1(OC(=O)CC)C(C)CC2C3CC=C4CC(=O)C=CC4(C)C3(Cl)C(O)CC21C` (stereo not drawn) [euspeclibcmpd31]: -0.85 (inactive); for `S=C1SCN(Cc2ccccc2)CN1Cc1ccccc1` [euspeclibcmpd1200]: 10 (active). The same measure for `N=C(N)N=C(N)NCCc1ccccc1` [euspeclibcmpd898]: 4.79 (active); for `Cc1nc2sccn2c(=O)c1CCN1CCC(=C(c2ccc(F)cc2)c2ccc(F)cc2)CC1` [euspeclibcmpd532]: 7.86 (active); for `Cc1c2oc3c(C)ccc(C(=O)OC(C)C4NC(=O)C(C(C)C)N(C)C(=O)CN(C)C(=O)C5CCCN5C(=O)C(C(C)C)NC4=O)c3[nH]c-2c(C(=O)OC(C)C2NC(=O)C(C(C)C)N(C)C(=O)CN(C)C(=O)C3CCCN3C(=O)C(C(C)C)NC2=O)c(=N)c1=O` (stereo unspecified) [euspeclibcmpd955]: -2.39 (inactive). Regarding `CC(=O)/N=c1\sc(S(N)(=O)=O)nn1C` [euspeclibcmpd555], the “Srxn1-GFP intensity median modified Z-score” value is 0.456 (inactive). The same measure for `O=C(OC[C@H]1O[C@H](OC(=O)c2cc(O)c(O)c(OC(=O)c3cc(O)c(O)c(O)c3)c2)[C@H](OC(=O)c2cc(O)c(O)c(OC(=O)c3cc(O)c(O)c(O)c3)c2)[C@@H](OC(=O)c2cc(O)c(O)c(OC(=O)c3cc(O)c(O)c(O)c3)c2)[C@@H]1OC(=O)c1cc(O)c(O)c(OC(=O)c2cc(O)c(O)c(O)c2)c1)c1cc(O)c(O)c(OC(=O)c2cc(O)c(O)c(O)c2)c1` [euspeclibcmpd649]: 8.09 (active). The same measure for `NCc1ccccc1CC(=O)NC1C(=O)N2C(C(=O)O)=C(CSc3nnnn3CC(=O)O)CSC12` (stereo unspecified) [euspeclibcmpd506]: -0.382 (inactive); for `N=c1[nH]c(=O)c2[nH]c(=O)cnc2[nH]1` [euspeclibcmpd1707]: -0.214 (inactive). For `NC1(C(=O)O)CCCC1` [euspeclibcmpd1759] the value was -0.415 (inactive).

Regarding `NC(COCc1ccccc1)C(=O)O` (stereo unspecified) [euspeclibcmpd2285], the “Srxn1-GFP intensity median modified Z-score” value was -0.141 (inactive). The same measure for `O=C(O)c1ccc2c(c1)OCO2` [euspeclibcmpd1566]: -0.239 (inactive). The same measure for `OC[C@H]1O[C@H](Oc2cc(O)cc(C=Cc3ccc(O)cc3)c2)[C@H](O)[C@@H](O)[C@@H]1O` [euspeclibcmpd1401]: -0.514 (inactive). Take `C[C@H](Cn1cnc2c(=N)nc[nH]c21)OCP(=O)(O)O` [euspeclibcmpd1075]: the “Srxn1-GFP intensity median modified Z-score” value is -0.0246 (inactive). The same measure for `CO[C@@H]1[C@@H](OC(N)=O)[C@@H](O)[C@H](Oc2ccc3c(=O)c(NC(=O)c4ccc(O)c(CC=C(C)C)c4)c(O)oc3c2C)OC1(C)C` [euspeclibcmpd2334]: -0.255 (inactive); for `COc1c(-c2coc3cc4c(cc3c2=O)CC(OC(C)=O)C(C)(C)O4)ccc2c1C=CC(C)(C)O2` (stereo unspecified) [euspeclibcmpd1654]: 13.6 (active); for `CC(=O)OC1CC2C(C)(C)C(O)CCC2(C)C2CCC3(C)C(=CC(=O)OC3c3ccoc3)C12C` (stereo unspecified) [euspeclibcmpd1952]: 0.595 (inactive). For `CC(CCC(=O)O)[C@H]1CCC2C3CC[C@@H]4CCCC[C@]4(C)C3CC[C@@]21C` (stereo partly specified) [euspeclibcmpd1329] the value was 1.64 (inactive); for `NCCCCS(=O)(=O)O`, 10.1 (active); for `CCC(C)[C@H]1O[C@]2(C=C[C@@H]1C)C[C@@H]1C[C@@H](C/C=C(\C)[C@@H](OC3C[C@H](OC)C(O[C@H]4C[C@H](OC)[C@@H](NC(C)=O)[C@H](C)O4)[C@H](C)O3)[C@@H](C)/C=C/C=C3\CO[C@@H]4[C@H](O)C(C)=CC(C(=O)O1)[C@]34O)O2` (stereo partly specified) [euspeclibcmpd495], 0.588 (inactive). For `O=C(CC(=O)c1ccccc1)c1ccccc1` [euspeclibcmpd1779] the value was 2.2 (active); for `Cc1c[nH]c2ccccc12` [euspeclibcmpd1495], 0.0463 (inactive). On to `CN(C)CCC=C1c2ccccc2CCc2ccccc21` [euspeclibcmpd21], for which the “Srxn1-GFP intensity median modified Z-score” value is 0.287 (inactive). As to `CC=C(C1=CC(=O)C(OC)=C(OC)C1=O)c1ccccc1` [euspeclibcmpd1978], the “Srxn1-GFP intensity median modified Z-score” value is -0.444 (inactive). The same measure for `CCCCC(O)c1ccccc1` (stereo unspecified) [euspeclibcmpd2082]: -0.178 (inactive); for `CCC(CCC(C)[C@H]1CCC2C3CC=C4C[C@@H](OC(C)=O)CC[C@]4(C)C3CC[C@@]21C)C(C)C` (stereo partly drawn) [euspeclibcmpd1595]: -0.573 (inactive).
